The source made the active and inactive calls. Unless noted, no rule for the calls is given here.

We go through 17 compounds from PubChem BioAssay.

For test [1], the system named is XIP peptide (Xip251-270) binding. In words: XIP fragment 251-270 binding compounds – biochemical, small-molecule microarray, fluorescence 635/667 nm, 0.1 µg/mL protein, primary screen (AID 1182). To be noted: fluorescent protein binding, 635 nm, higher = more signal, called active from +8 up or from −8 down.
A further test has as its system XIP peptide (Xip251-270). Put plainly: compounds binding XIP fragment 251-270 – biochemical, small-molecule microarray, fluorescence 635/667 nm, 0.5 µg/mL protein, primary screen (AID 1183). To be noted: fluorescence 635 nm, higher = more signal.
Test [2] in a line: blood-stage malaria parasite viability loss – strain 3D7, DAPI fluorescence, 100 nL, primary screen (AID 1184).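 Also: parasites grown inside human red blood cells in medium with human serum.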 To be noted: P. falciparum 3D7 growth, 3 d, higher = more signal.
For test [3], the target named is Homeobox protein Hox-A13 (Mus musculus) (UniProt Q62424). In words: disruptors of Hoxa13 oligonucleotide interaction – biochemical, fluorescence polarization, labeled oligonucleotide, primary screen (AID 1185). The settings on record: Hoxa13:DNA binding, 15 min, higher = more signal, called active from +8 up or from −8 down. A general note: Fluorescence polarisation rises when a labelled molecule tumbles more slowly, as on binding a larger partner.
Chain of Homeobox protein Hox-A13 (Mus musculus) (Q62424 whole entry, looked up): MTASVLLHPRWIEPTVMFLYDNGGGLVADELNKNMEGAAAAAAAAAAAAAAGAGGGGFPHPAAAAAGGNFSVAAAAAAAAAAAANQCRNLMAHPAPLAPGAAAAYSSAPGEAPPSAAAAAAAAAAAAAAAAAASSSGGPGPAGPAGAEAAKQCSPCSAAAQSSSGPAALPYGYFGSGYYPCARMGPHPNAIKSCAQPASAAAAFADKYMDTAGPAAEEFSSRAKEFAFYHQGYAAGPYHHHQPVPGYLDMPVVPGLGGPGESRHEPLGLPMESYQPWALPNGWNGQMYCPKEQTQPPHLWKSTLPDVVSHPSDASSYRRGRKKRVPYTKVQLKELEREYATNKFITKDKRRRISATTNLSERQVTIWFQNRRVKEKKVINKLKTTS

Test [4] can be described thus: blockers of DNA damage checkpoint Chk1 activation – imaging, HeLa, hydroxyurea, phospho-Chk1 antibody, percent positive cells, primary screen (AID 1186). To be noted: hydroxyurea-induced phospho-Chk1 immunofluorescence imaging, higher = more signal.
Test [5] can be described thus: blockers of DNA damage checkpoint Chk1 activation – imaging, HeLa, hydroxyurea, phospho-Chk1 nuclear intensity, primary screen (AID 1187). The settings on record: hydroxyurea-induced phospho-Chk1 immunofluorescence imaging, higher = more signal.

`C=CC1c2cc(O)c(OC)cc2CCN1Cc1ccc([N+](=O)[O-])o1` (configuration not stated): the composite z-score in test [1] was 0.835 (inactive); in the test with XIP peptide (Xip251-270), 0.905. Further, the z-score was -0.83 in test [2], -4.18 (inactive) in test [3], -0.131 (inactive) in test [4] and 0.406 (inactive) in test [5].
Consider `O=C1c2ccccc2[C@](Cc2ccccc2I)(C(=O)NC2CC2)[C@H](c2ccc(CO)cc2)N1Cc1ccccc1C(F)(F)F`, for which the composite z-score in test [1] is 0.135 (inactive); in the test with XIP peptide (Xip251-270), 0.59. The z-score in test [2] is -1.89; in test [3] it was -4.02 (inactive); in test [4] it was -0.0771 (inactive); in test [5] it was -0.189 (inactive).
Turning to `CCOC(=O)C1=CC[C@@H](c2ccccc2)N(S(=O)(=O)c2ccc(C)cc2)[C@H]1c1cccc(OC)c1`, the composite z-score in test [1] is -0.285 (inactive); in the test with XIP peptide (Xip251-270) it was 0.291. For the same compound, the z-score in test [2] was -2.14; in test [3] it was 0.892 (inactive); in test [4], 0.238 (inactive); in test [5] it was -0.67 (inactive).
Turning to `CCCCNC(=O)c1ccc(C#C[Si](C(C)C)(C(C)C)C(C)C)c(OC(C)=O)c1`, the values for the composite z-score (in test [1]; in the test with XIP peptide (Xip251-270)) were -0.211 (inactive) and 0.413, respectively. For the same compound, the z-score in test [2] was -2.74; in test [3], -2.16 (inactive); in test [4], 0.0917 (inactive); in test [5], 0.331 (inactive).
Regarding `NC(=O)[C@H]1[C@@H]2C(=O)O[C@@H](c3ccccc3)[C@@H](c3ccccc3)N2[C@@H](c2ccc(O)cc2)[C@]12C(=O)Nc1ccc(C#CC3=CCCCC3)cc12`, the composite z-score in test [1] was 0.875 (inactive); in the test on XIP peptide (Xip251-270), -0.0283. In addition, the z-score in test [2] is -0.88; in test [3], -1.08 (inactive); in test [4], -0.165 (inactive); in test [5], -0.348 (inactive).
On to `CCCCC=C[C@@H](NC(=O)c1ccccc1)c1ccccc1`, for which the composite z-score in test [1] is 0.558 (inactive); with XIP peptide (Xip251-270) it was 0.496. Also, the z-score is -1.47 in test [2], 2.61 (inactive) in test [3], 0.855 (inactive) in test [4] and 0.274 (inactive) in test [5].
Turning to `CC(C)CCC[C@@H](C)[C@H]1CC[C@@]2(C)C3=C(CC[C@]12C)[C@@]1(C)CC[C@H](OC(=O)c2ccccc2)C(C)(C)C1CC3` (some centres not stated), the composite z-score in test [1] is 0.276 (inactive); with XIP peptide (Xip251-270), 0.0627. Also, the z-score in test [2] was -0.544; in test [3], -1 (inactive); in test [4], -0.531 (inactive); in test [5], -0.299 (inactive).
On to `CN1C(=O)C2C=CC(C(O)c3cc(C(F)(F)F)cc(C(F)(F)F)c3)N(NC(=O)OC(C)(C)C)C2C1=O` (configuration not stated), for which the composite z-score was 1.07 (inactive) in test [1] and 0.623 in the test with XIP peptide (Xip251-270). The z-score in test [2] is -1.32; in test [3], -5.04 (inactive); in test [4] it was 0.0279 (inactive); in test [5], 0.275 (inactive).
Consider `[N-]=[N+]=Nc1ccccc1C[C@@]1(C(=O)O)N=C(c2ccc(OCCCO)cc2)O[C@@H]1c1ccccc1N=[N+]=[N-]`, for which the composite z-score in test [1] was 0.0588 (inactive); in the test with XIP peptide (Xip251-270), 0.736. Further, the z-score in test [2] was -1.74; in test [3] it was -5.17 (inactive); in test [4], -0.267 (inactive); in test [5] it was -0.317 (inactive).
For the compound `COc1ccc([Si](C)(C)[C@@H]2[C@@H](CC(=O)N3Cc4ccccc4C[C@H]3CO)O[C@]3(C(=O)N(c4ccccc4)c4ccccc43)[C@H]2C)cc1`, the composite z-score in test [1] was 3.93 (inactive); with XIP peptide (Xip251-270) it was 0.546. Further, the z-score was -2.38 in test [2], -4.85 (inactive) in test [3], -0.0103 (inactive) in test [4] and -0.192 (inactive) in test [5].
Turning to `COC(=O)c1c2oc(c1C(=O)OC)C(=O)N1CCC[C@H]1Cn1nncc1CN(Cc1ccccc1)C(=O)N[C@H](CO)CC2`, the composite z-score is -0.0783 (inactive) in test [1] and 0.59 with XIP peptide (Xip251-270). In addition, the z-score in test [2] was -0.414; in test [3], -3.78 (inactive); in test [4], 0.159 (inactive); in test [5] it was 0.306 (inactive).
For `CCOC(=O)C=Cc1cc(F)ccc1O`, the composite z-score was 0.198 (inactive) in test [1] and 0.487 in the test on XIP peptide (Xip251-270). Further, the z-score in test [2] was -1.65; in test [3], -0.42 (inactive); in test [4] it was 0.631 (inactive); in test [5] it was -1.13 (inactive).
For the compound `Cc1cccc([C@H]2C[C@H]3C(I)=C[C@@H]2C(=O)[C@]32CO2)c1`, the composite z-score in test [1] was 0.162 (inactive); in the test with XIP peptide (Xip251-270), -0.452. The z-score is 1.22 in test [2], -1.53 (inactive) in test [3], -0.33 (inactive) in test [4] and -0.466 (inactive) in test [5].
`COCCOC(=O)N1C(=O)[C@@]2(c3cc(C#CC4(O)CCCCCC4)ccc31)[C@H](C(=O)N1CCN(c3ncccn3)CC1)[C@H]1C(=O)O[C@H](c3ccccc3)[C@H](c3ccccc3)N1[C@@H]2c1ccccc1OCCO`: the composite z-score in test [1] was 1.01 (inactive); with XIP peptide (Xip251-270), 0.61. The z-score in test [2] is -2.07; in test [3], -0.77 (inactive); in test [4], -0.0411 (inactive); in test [5] it was 0.0349 (inactive).
Regarding `CCOC(=O)C1=C[C@@H](C(C)(C)C)N(S(=O)(=O)c2ccc(C)cc2)[C@H]1c1cccc(Cl)c1`, the composite z-score in test [1] was -0.248 (inactive); in the test on XIP peptide (Xip251-270), 0.765. Also, the z-score was -2.08 in test [2], 0.0204 (inactive) in test [3], 0.347 (inactive) in test [4] and -0.136 (inactive) in test [5].
Regarding `CC(C)[Si]1(C(C)C)OCc2cc(-c3ccc(-c4ccc(Cl)c(Cl)c4)o3)nc(CCc3ccccc3)c21`, the composite z-score is -0.218 (inactive) in test [1] and -0.355 with XIP peptide (Xip251-270). Moreover, the z-score is -0.946 in test [2], 0.0584 (inactive) in test [3], -0.691 (inactive) in test [4] and -0.229 (inactive) in test [5].
Turning to `C=CCC(OC(C)=O)[C@@H]1[C@@H](N(Cc2ccc(-c3cccc(C(F)(F)F)c3)o2)C(=O)Cc2ccc(OC)cc2)c2cc(OCCCO)ccc2N1C(=O)Cc1ccc2ccccc2c1` (some centres not stated), the composite z-score is 0.0389 (inactive) in test [1] and 0.625 with XIP peptide (Xip251-270). Moreover, the z-score is -2.17 in test [2], -1.9 (inactive) in test [3], 0.162 (inactive) in test [4] and 0.375 (inactive) in test [5].
